Reference: the supplement of paper PMC7156485
Values joined by “and” are separate entries in the source; they are usually repeats but may differ in a detail not shown here. Equal entries are not always repeated. ± gives the standard deviation of the averaged measurements.

Tests used:
Conditions in all cases: concentration: 10 µM; 24 h
HCC1569 [1] = experiment: cell number relative to DMSO (% of DMSO); higher = more cells (less growth inhibition / toxicity)
Procedure, shortened: (§1)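 H1.0 nuclear intensity or cell number is expressed as percent of the plate control, with the median of replicates taken. HCC1569 and TDF cells were treated with compounds at 10 µM for 24 h at 37 °C, in triplicate, then fixed and immunostained for H1.0 with DAPI as a nuclear stain. HCC1569 values were smoothed to correct for positional effects.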

TDF [2] = experiment: as above
Procedure, shortened: as §1

TDF [3] = experiment: H1.0 immunofluorescence intensity relative to DMSO (% of DMSO); higher = stronger H1.0 induction, active = 120 or more
Procedure, shortened: as §1

HCC1569 [4] = experiment: H1.0 immunofluorescence intensity relative to DMSO (% of DMSO); higher = stronger H1.0 induction, active = 140 or more
Procedure, shortened: as §1
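Throughout, for H1.0 immunofluorescence intensity relative to DMSO: TDF is a line of transformed human dermal fibroblasts of mesenchymal origin.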
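Throughout, for cell number relative to DMSO: TDF denotes transformed human dermal fibroblasts of mesenchymal origin.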

Compound | cell number (HCC1569 [1]) | cell number (TDF [2]) | H1.0 immunofluorescence intensity (TDF [3]) | H1.0 immunofluorescence intensity (HCC1569 [4])
CC(C)(CO)Cc1cc(C(C)(C)C)c(O)c(C(C)(C)C)c1 | 102 | 106 | 94.6 (inactive) | 109 (inactive)
CCC1(O)CC2CN(CCc3c([nH]c4ccccc34)C(C(=O)OC)(c3cc4c(cc3OC)N(C=O)C3C(O)(C(=O)OC)C(OC(C)=O)C5(CC)C=CCN6CCC43C65)C2)C1.O=S(=O)(O)O (stereo unspecified) [Vincristine sulfate] | 57.3 ± 1 | 9.46 ± 1.6 | 167 (active) | 151 (active)
CCCCCCCCCCCCCCC(C(=O)O)=C(C)C(=O)O [Chaetomellic acid A] | 102 | 93.6 | 104 (inactive) | 100 (inactive)
COC(C(=O)C(O)C(C)O)C1Cc2cc3cc(OC4CC(OC5CC(O)C(O)C(C)O5)C(O)C(C)O4)c(C)c(O)c3c(O)c2C(=O)C1OC1CC(OC2CC(OC3CC(C)(O)C(O)C(C)O3)C(O)C(C)O2)C(O)C(C)O1 (stereo unspecified) [Plicamycin] | 60.8 | 36 | 103 (inactive) | 126 (inactive)
COc1ccccc1NC(=O)Nc1nc(-c2cccnc2)nc2ccccc12 | 97.6 | 102 | 95.1 (inactive) | 104 (inactive)
O=C(Nc1ccccc1)c1cc([N+](=O)[O-])ccc1Cl | 98.3 | 90.5 | 100 (inactive) | 97.9 (inactive)
COc1ccc(CC[C@H]2CCC[C@@H](CCc3ccc(OC)cc3)N2C[C@@H](O)CO)cc1.Cl | 101 | 103 | 93.3 (inactive) | 92.7 (inactive)
CC(C)NCC(O)COc1ccc(CC(N)=O)cc1 (racemic) | 109 | 101 | 93.8 (inactive) | 88.2 (inactive)
O=C1C=CC(=C2NC(c3ccncc3)=C(c3ccc(F)cc3)N2)C=C1 | 79.5 and 79.7 | 95.1 and 96.9 | 97.7 (inactive) and 97.1 (inactive) | 125 (inactive) and 124 (inactive)
CCC=CCC=CCC=CCC=CCC=CCCCCCC(=O)O [Docosapentaenoic acid] | 100.4 ± 0.68 | 97.7 ± 1.7 | 101 (inactive) | 103 (inactive)
O=C(/C=C/c1cccnc1)NCCCCC1CCN(C(=O)c2ccccc2)CC1 | 106 | 107 | 98.9 (inactive) | 90.3 (inactive)
CC1OC(OC2C(Oc3cc(O)c4c(=O)cc(-c5ccc(O)cc5)oc4c3)OC(CO)C(O)C2O)C(O)C(O)C1O (stereo unspecified) [Rhoifolin] | 102 | 112 | 88.4 (inactive) | 89.9 (inactive)
Cc1c(C(=O)O)c(O)cc2c1C(=O)c1c(O)c(C3OC(CO)C(O)C(O)C3O)c(O)c(O)c1C2=O (stereo unspecified) [Carminic acid] | 101 | 107 | 102 (inactive) | 99.8 (inactive)
CCCCCCCCCCC(=O)O [Undecanoic acid] | 104 | 100 | 113 (inactive) | 103 (inactive)
Cc1cn(-c2cc(NC(=O)c3ccc(C)c(Nc4nccc(-c5cccnc5)n4)c3)cc(C(F)(F)F)c2)cn1 [Nilotinib] | 100 | 73.5 | 101 (inactive) | 94.2 (inactive)
N#CC(=Cc1ccc(O)c(O)c1)C(=O)NCCCNC(=O)C(C#N)=Cc1ccc(O)c(O)c1 [Tyrphostin AG 537] | 101 | 101 | 94 (inactive) | 99.6 (inactive)
Cc1c2oc3c(C)ccc(C(=O)NC4C(=O)NC(C(C)C)C(=O)N5CCCC5C(=O)N(C)CC(=O)N(C)C(C(C)C)C(=O)OC4C)c3nc-2c(C(=O)NC2C(=O)NC(C(C)C)C(=O)N3CCCC3C(=O)N(C)CC(=O)N(C)C(C(C)C)C(=O)OC2C)c(N)c1=O (stereo unspecified) [Actinomycin D] | 46.2 | 16.9 | 179 (active) | 175 (active)
c1ccc(C(OC2CCN(CCCc3nn[nH]n3)CC2)c2ccccc2)cc1 [4-(benzhydryloxy)-1-[3-(1H-tetraazol-5-yl)propyl]piperidine] | 104 | 102 | 92.8 (inactive) | 107 (inactive)
Cl.NCC(O)C1CCCCCCC1 (stereo unspecified) [2-Cyclooctyl-2-hydroxyethylamine hydrochloride] | 101 | 103 | 97.1 (inactive) | 92.8 (inactive)
Cc1c(C)c2c(c(C)c1O)CCC(C)(COc1ccc(CC3SC(=O)NC3=O)cc1)O2 (stereo unspecified) [Troglitazone] | 99.8 | 93.8 | 101 (inactive) | 103 (inactive)
Cc1cc(Nc2nc(-c3ccccc3)nc3ccccc23)n[nH]1 [GSK-3 Inhibitor XIII] | 57 | 46.1 | 112 (inactive) | 182 (active)
Cn1c(=O)c2[nH]c(-c3ccc(S(=O)(=O)O)cc3)nc2n(C)c1=O [8-(p-Sulfophenyl)theophylline] | 101 | 109 | 93.8 (inactive) | 89 (inactive)
CC(CN(C)C)CN1c2ccccc2CCc2ccccc21.O=C(O)C=CC(=O)O (stereo unspecified) [Trimipramine maleate] | 106 | 106 | 102 (inactive) | 109 (inactive)
CCCCCCCCCCCCCCCC(=O)OC1C(SC)OC(C(NC(=O)C2CC(CCC)CN2C)C(C)Cl)C(O)C1O.Cl (stereo unspecified) [Clindamycin palmitate.HCl] | 96.5 | 101 | 93.3 (inactive) | 106 (inactive)
CNCC(O)c1ccc(O)c(O)c1.O=C(O)C(O)C(O)C(=O)O [L-(+)-Epinephrine tartrate] | 104 | 97 | 93.2 (inactive) | 106 (inactive)

Compound | cell number (HCC1569 [1]) | cell number (TDF [2]) | H1.0 immunofluorescence intensity (TDF [3]) | H1.0 immunofluorescence intensity (HCC1569 [4])
NC(Cc1ccc(Cl)cc1)C(=O)O (racemic) | 101 | 106 | 88.6 (inactive) | 87.6 (inactive)
COc1ccccc1OCCNCC(O)COc1cccc2[nH]c3ccccc3c12 (stereo unspecified) [Carvedilol] | 92.6 ± 15 | 104 ± 4.5 | 99.3 (inactive) | 106 (inactive)
CC1C(=O)N=C2Nc3cccc(Cl)c3CN21 (stereo unspecified) [Quazinone] | 111 | 106 | 94.9 (inactive) | 96.3 (inactive)
CC(CN(C)C)CN1c2ccccc2Sc2ccc(C#N)cc21 (stereo unspecified) | 93.5 | 90.4 | 118 (inactive) | 108 (inactive)
COc1cc(Br)c(Nc2nc(-c3c(C)nc4ncccn34)cs2)c(Br)c1 | 61.1 | 53.8 | 108 (inactive) | 199 (active)
Cn1cnc2c(NC3CCCC3)ncnc21 [N6-Cyclopentyl-9-methyladenine] | 76.8 | 98.1 | 97.3 (inactive) | 159 (active)
C=CCCCCCCCCCC(=O)O [11-Dodecenoic acid] | 97.4 | 98.7 | 102 (inactive) | 103 (inactive)
CCCCCC(O)C=CC1C(=O)C=CC1CC=CCCCC(=O)O (stereo unspecified) [Prostaglandin J2] | 99.8 | 99.5 | 89.3 (inactive) | 100 (inactive)
CCCCCCCCCCCCCC=CC(O)C(CO)N(C)C (stereo unspecified) [N,N-Dimethylsphingosine] | 110 | 90.2 | 101 (inactive) | 101 (inactive)
Cc1ccc(-c2cc(C(F)(F)F)nn2-c2ccc(S(N)(=O)=O)cc2)cc1 [Celecoxib] | 97.7 | 103 | 99.1 (inactive) | 106 (inactive)
CNCCC(Oc1ccc(C(F)(F)F)cc1)c1ccccc1.Cl (stereo not drawn) [S-(+)-Fluoxetine hydrochloride] | 91.2 | 93.3 | 107 (inactive) | 111 (inactive)
CCOc1ccc2ccc(=O)oc2c1 [7-ethoxy-2H-chromen-2-one] | 99.7 | 108 | 93.7 (inactive) | 103 (inactive)
O=c1cc(N2CCNCC2)oc2c(-c3ccccc3)cccc12 | 101 | 98.3 | 92.8 (inactive) | 136 (inactive)
COc1cccc(C(=O)NCCN2CCN(c3ccc(Cl)cc3)CC2)c1 | 101 | 109 | 94.5 (inactive) | 92.3 (inactive)
Cc1cc2c(s1)=Nc1ccccc1NC=2N1CCN(C)CC1 [Olanzapine] | 106 | 99.4 | 92.2 (inactive) | 95.6 (inactive)
O=C1Nc2cc(Br)ccc2C1=C1N=c2ccccc2=C1NO [GSK-3 Inhibitor IX] | 56.3 | 70.1 | 112 (inactive) | 222 (active)
CCC=CCC=CCC=CCC=CCCCCC(=O)O.[Na] [6(Z), 9(Z), 12(Z), 15(Z)-Octadecatetraenoic acid] | 102 | 91.9 | 106 (inactive) | 102 (inactive)
OCc1c[nH]c2ccccc12 [Indole-3-carbinol] | 97.5 | 109 | 102 (inactive) | 110 (inactive)
CCCCCC=CCC=CC=CC=CC(SCC(NC(=O)CCC(N)C(=O)O)C(=O)NCC(=O)O)C(O)CCCC(=O)O (stereo unspecified) [Leukotriene C4] | 99.8 | 92.2 | 90.1 (inactive) | 105 (inactive)
Cl.O=c1cc(N2CCOCC2)oc2c(-c3ccccc3)cccc12 | 87.7 | 91.7 | 86.9 (inactive) | 141 (active)
CCCCCC=CCC=CCCCCCCCC(=O)NCC(=O)O [N-Linoleoylglycine] | 105 | 101 | 96.8 (inactive) | 103 (inactive)
CCN(CC)CCCCCCCCOC(=O)c1cc(OC)c(OC)c(OC)c1.Cl [TMB-8 hydrochloride] | 105 | 105 | 99.8 (inactive) | 84.2 (inactive)
CNCCC(Oc1ccccc1C)c1ccccc1 (stereo unspecified) [Tomoxetine] | 101 | 112 | 103 (inactive) | 102 (inactive)
CC#CC(=O)Nc1cc2c(Nc3ccc(F)c(Cl)c3)ncnc2cn1 [EGFR/ErbB-2/ErbB-4 Inhibitor] | 87.1 | 78.2 | 104 (inactive) | 113 (inactive)
